From PubChem BioAssay AID1159580 (chemical genetic matrix, 2015)
The whole screen tested about 5,500 compounds, of which about 2,000 (36%) were called active. Not shown: some 18% with an inconclusive outcome. Rule as the data show it: active = normalized growth mostly below about 0.91 (no sharp cut-off); inconclusive = no clear call, values can overlap the other calls; inactive = mostly above about 0.92. Some of the results follow.

Test: chemical genetic growth profiling, strain panel (AID 1159580);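 also: tested at 20 µM; growth read once vehicle control cultures reached saturation at 30 °C; 1 = growth at the plate median or of vehicle wells; lower values mean less growth of the strain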
Details: growth OD

Measured: normalized growth

C[C@H](N)[C@H](O)c1ccccc1
inactive: S. cerevisiae deletion strains, locus YBR021W, strain FUR4, active compounds read low 0.997 | S. cerevisiae deletion strains, locus YBR229C, strain ROT2, active compounds read low 1 | S. cerevisiae deletion strains, locus YCL029C, strain bik1, active compounds read low 1 | S. cerevisiae deletion strains, locus YDL035C, strain GPR1, active compounds read low 1.01 | S. cerevisiae deletion strains, locus YDL074C, strain BRE1, active compounds read low 1.01 | S. cerevisiae deletion strains, locus YDL101C, strain DUN1, active compounds read low 0.949 | S. cerevisiae deletion strains, locus YDL134C, strain PPH21, active compounds read low 1 | S. cerevisiae deletion strains, locus YDL185W, strain tfp1, active compounds read low 0.991 | S. cerevisiae deletion strains, locus YDL192W, strain arf1, active compounds read low 1 | S. cerevisiae deletion strains, locus YDR101C, strain arx1, active compounds read low 1 | S. cerevisiae deletion strains, locus YDR150W, strain NUM1, active compounds read low 1.01 | S. cerevisiae deletion strains, locus YDR162C, strain NBP2, active compounds read low 1.01 | S. cerevisiae deletion strains, locus YDR318W, strain mcm21, active compounds read low 0.993 | S. cerevisiae deletion strains, locus YDR388W, active compounds read low 0.993 | S. cerevisiae deletion strains, locus YDR502C, strain sam2, active compounds read low 0.994 | S. cerevisiae deletion strains, locus YEL061C, strain CIN8, active compounds read low 1 | S. cerevisiae deletion strains, locus YER110C, active compounds read low 0.997 | S. cerevisiae deletion strains, locus YER155C, strain BEM2, active compounds read low 0.998 | S. cerevisiae deletion strains, locus YER167W, strain BCK2, active compounds read low 1 | S. cerevisiae deletion strains, locus YGL078C, strain dbp3, active compounds read low 0.996 | S. cerevisiae deletion strains, locus YGL086W, strain mad1, active compounds read low 0.991 | S. cerevisiae deletion strains, locus YGL248W, strain PDE1, active compounds read low 1 | S. cerevisiae deletion strains, locus YGR078C, strain PAC10, active compounds read low 1.01 | S. cerevisiae deletion strains, locus YGR135W, strain pre9, active compounds read low 0.998 | S. cerevisiae deletion strains, locus YGR229C, strain SMI1, active compounds read low 1 | S. cerevisiae deletion strains, locus YGR252W, strain gcn5, active compounds read low 1.01 | S. cerevisiae deletion strains, locus YHR030C, strain SLT2, active compounds read low 1 | S. cerevisiae deletion strains, locus YHR079C, strain IRE1 (second series), active compounds read low 0.997 | S. cerevisiae deletion strains, locus YHR094C, strain hxt1, active compounds read low 0.996 | S. cerevisiae deletion strains, locus YHR129C, strain ARP1, active compounds read low 1.01 | S. cerevisiae deletion strains, locus YHR200W, strain rpn10, active compounds read low 0.995 | S. cerevisiae deletion strains, locus YIL066C, strain RNR3, active compounds read low 1 | S. cerevisiae deletion strains, locus YIL073C, strain SPO22, active compounds read low 1.03 | S. cerevisiae deletion strains, locus YIL125W, strain kgd1, active compounds read low 0.994 | S. cerevisiae deletion strains, locus YIR030C, strain dcg1, active compounds read low 0.996 | S. cerevisiae deletion strains, locus YJL095W, strain BCK1, active compounds read low 1.02 | S. cerevisiae deletion strains, locus YJL134W, strain LCB3, active compounds read low 1 | S. cerevisiae deletion strains, locus YJL168C, strain set2, active compounds read low 0.995 | S. cerevisiae deletion strains, locus YJL187C, strain SWE1 (second series), active compounds read low 1.01 | S. cerevisiae deletion strains, locus YJR043C, strain POL32, active compounds read low 0.982 | S. cerevisiae deletion strains, locus YKL009W, strain mrt4, active compounds read low 0.989 | S. cerevisiae deletion strains, locus YKL068W, active compounds read low 0.999 | S. cerevisiae deletion strains, locus YKL085W, strain MDH1 (second series), active compounds read low 0.989 | S. cerevisiae deletion strains, locus YKL085W, strain MDH1, active compounds read low 0.989 | S. cerevisiae deletion strains, locus YKL190W, strain CNB1, active compounds read low 1 | S. cerevisiae deletion strains, locus YKR001C, strain vps1, active compounds read low 0.99 | S. cerevisiae deletion strains, locus YLR039C, strain RIC1, active compounds read low 0.993 | S. cerevisiae deletion strains, locus YLR058C, strain SHM2, active compounds read low 1 | S. cerevisiae deletion strains, locus YLR102C, strain apc9, active compounds read low 1 | S. cerevisiae deletion strains, locus YLR262C, strain YPT6, active compounds read low 1.01 | S. cerevisiae deletion strains, locus YLR268W, strain sec22, active compounds read low 0.99 | S. cerevisiae deletion strains, locus YLR330W, strain CHS5, active compounds read low 0.999 | S. cerevisiae deletion strains, locus YLR342W, strain FKS1 (second series), active compounds read low 1.01 | S. cerevisiae deletion strains, locus YLR371W, strain rom2, active compounds read low 1 | S. cerevisiae deletion strains, locus YLR418C, strain cdc73, active compounds read low 0.978 | S. cerevisiae deletion strains, locus YML016C, strain PPZ1, active compounds read low 1 | S. cerevisiae deletion strains, locus YML032C, strain rad52, active compounds read low 0.984 | S. cerevisiae deletion strains, locus YML124C, strain tub3, active compounds read low 0.998 | S. cerevisiae deletion strains, locus YMR078C, strain ctf18, active compounds read low 0.993 | S. cerevisiae deletion strains, locus YMR223W, strain ubp8, active compounds read low 1 | S. cerevisiae deletion strains, locus YMR263W, strain SAP30, active compounds read low 1 | S. cerevisiae deletion strains, locus YMR307W, strain GAS1, active compounds read low 0.983 | S. cerevisiae deletion strains, locus YNL067W, strain RPL9B, active compounds read low 1 | S. cerevisiae deletion strains, locus YNL128W, strain TEP1, active compounds read low 1.01 | S. cerevisiae deletion strains, locus YNL153C, strain GIM3, active compounds read low 1 | S. cerevisiae deletion strains, locus YNL233W, strain BNI4, active compounds read low 0.996 | S. cerevisiae deletion strains, locus YNL250W, strain rad50, active compounds read low 0.984 | S. cerevisiae deletion strains, locus YNL271C, strain bni1, active compounds read low 0.998 | S. cerevisiae deletion strains, locus YNL298W, strain CLA4, active compounds read low 1 | S. cerevisiae deletion strains, locus YNL307C, strain MCK1, active compounds read low 0.999 | S. cerevisiae deletion strains, locus YNL322C, strain KRE1, active compounds read low 1 | S. cerevisiae deletion strains, locus YNR052C, strain pop2, active compounds read low 1 | S. cerevisiae deletion strains, locus YOL006C, strain TOP1, active compounds read low 1.02 | S. cerevisiae deletion strains, locus YOL012C, strain htz1 1.73 | S. cerevisiae deletion strains, locus YOL147C, strain pex11, active compounds read low 0.996 | S. cerevisiae deletion strains, locus YOR061W, strain CKA2, active compounds read low 0.998 | S. cerevisiae deletion strains, locus YOR069W, strain VPS5, active compounds read low 1 | S. cerevisiae deletion strains, locus YOR136W, strain idh2, active compounds read low 0.996 | S. cerevisiae deletion strains, locus YOR144C, strain elg1, active compounds read low 0.995 | S. cerevisiae deletion strains, locus YOR184W, strain ser1, active compounds read low 0.985 | S. cerevisiae deletion strains, locus YOR316C, strain cot1, active compounds read low 0.999 | S. cerevisiae deletion strains, locus YPL055C, strain LGE1, active compounds read low 1.01 | S. cerevisiae deletion strains, locus YPR119W, strain clb2, active compounds read low 0.999 | S. cerevisiae deletion strains, locus YPR141C, strain kar3, active compounds read low 0.996 | S. cerevisiae deletion strains, locus YPR163C, strain tif3, active compounds read low 0.994 | S. cerevisiae deletion strains, locus YPR167C, strain met16, active compounds read low 1 | S. cerevisiae deletion strains, strain wtn01, active compounds read low 0.983 | S. cerevisiae strains, strain wild type, active compounds read low 1
